Test results from PubChem BioAssay AID434998 (Southern Research Specialized Biocontainment Screening …, 2010).
Activity calls are given as the source filed them. The rule behind the calls is not given here.

Assay: S. Typhi GFP reporter counter-screen inhibition, SAR follow-up, counter-screen for PhoP regulon inhibitor project, purified and synthesized compounds, round 3 (AID 434998)
Conditions: S. typhi GFP reporter fluorescence, high Mg2+ counter-screen, 4 h; series mostly up to 150 µM

Structure (SMILES) | outcome
Cc1ccccc1CNC(=S)Nc1ccncc1 | inactive
Cc1cccc(NC(=O)N2CCCN(Cc3ccccc3F)C2)c1 | inactive
N#Cc1ccc(NC(=S)NCc2ccc(Cl)cc2)cc1 | inactive
COc1ccccc1CNC(=S)Nc1ccncc1 | inactive
Cc1ccc(NC(=O)N2CCCN(Cc3ccccc3F)C2)cc1 | inactive
N#Cc1ccccc1NC(=S)NCc1ccc(Cl)cc1 | inactive
O=C(Nc1cccc(C(F)(F)F)c1)N1CCCN(Cc2ccccc2F)C1 | inactive
O=C(Nc1ccc(Cl)cc1)N1CCCN(Cc2ccccc2Br)C1 | inactive
O=C(Nc1ccc(Cl)cc1)N1CCCN(Cc2ccc(Br)cc2)C1 | inactive
O=C(Nc1cccc(F)c1)N1CCCN(Cc2ccccc2F)C1 | inactive
O=C1C2=C(Nc3ccccc3SC2c2cccc(I)c2)c2ccccc21 (centres undefined) | inactive
S=C(NCCc1ccc(Cl)cc1)Nc1ccncc1 | inactive
O=C(Nc1cccc(I)c1)N1CCCN(Cc2ccccc2F)C1 | inactive
O=C(Nc1ccc(I)cc1)N1CCCN(Cc2ccccc2F)C1 | inactive
